aSyn 5UTR act: Activators via SNCA 5'UTR binding, MLPCN; alpha-synuclein 5'UTR reporter, activators screen; activity score, % (tested at 7.5 µM), hits read low; 300,000 tested, 7.1% active; AID 1814, 2009; in the data active = activity score below about -60%
Starred values were filed as active, the others as inactive. A selection follows.

SMILES | aSyn 5UTR act
N#C/C(=C\c1ccc(OCc2ccc(C(=O)O)cc2)cc1)C(=O)N1CCOCC1 | 93
c1ccc(-c2ccc(-c3[nH]ncc3CN3CCC(N4CCSCC4)CC3)cc2)cc1 | -143*
COc1cccc(CNC(C)C(=O)Nc2ccc3c(c2)OCCO3)c1 (stereo unspecified) | -89*
C=CCNC(=S)N/N=C(\C)c1ccccn1 | 86
N#CCCCC#Cc1ccc2c(c1)COc1c3ccccc3nn1-2 | 77
COc1cccc(C(=O)Nc2nc(C)cs2)c1 | -142*
O=C(/C=C/c1ccccc1)NC(=O)c1ccccc1O | -157*
CSc1nc(Oc2ccc3ccccc3c2)c2sccc2n1 | 82
O=C(Nc1cccc2ccccc12)c1ccccc1 | -142*
COc1ccc(-c2csc(-c3ccc(O)cc3)n2)cc1 | -215*
O=[N+]([O-])c1ccc2cn(-c3ccccc3)nc2c1 | -200*
Cc1ccc(/C=N/NC(=O)c2nnn(-c3nonc3N)c2-c2cccs2)cc1 | 69
CN(C)N1C(=O)/C(=C/c2ccco2)SC1=Nc1ccccc1 | -64*
COc1cc2sc3ccc(-c4ccc(N(C)C)nc4)cc3c(=O)c2cc1OC | -141*
Cc1ccc(NC(=S)NNC(=S)Nc2ccc(C)cc2C)cc1 | 113
CN(C)c1ccc(NC(=O)Nc2ccc3c(c2)nnn3C)cc1 | -109*
COc1ccc(C(=O)Nc2nnc(Cc3ccc(OC)c(OC)c3)s2)c(OC)c1 | -82*
COc1ccc(-c2ccc(-c3noc(-c4ccco4)n3)c(OC)n2)cc1 | -126*
O=C(c1cc(COc2ccc(F)cc2Cl)on1)N1C[C@H]2CC[C@H]1C2 | -164*
C/C(=C\C(=S)Nc1ccccc1)Nc1cccc2ccccc12 | -104*
COc1ccc(/C=C/C(=O)Nc2ccccc2C)cc1S(=O)(=O)N1CCOCC1 | -87*
COc1ccc2nc(SCC(=O)C(C)(C)C)[nH]c2c1 | -134*
Cc1ccc(CC(=O)O/N=C(\N)c2ccccn2)cc1 | -89*
COCCNc1c(-c2ccc(O)cc2)nc2ccc(Cl)cn12 | -69*
O=C(NC(Nc1ncc(S(=O)(=O)c2ccc([N+](=O)[O-])cc2)s1)(C(F)(F)F)C(F)(F)F)c1ccc(Cl)cc1 | 73
SMILES | aSyn 5UTR act
COc1ccc(-c2nc3cc([N+](=O)[O-])ccc3o2)cc1 | -231*
CCOc1ccc(-c2nnc(SCC(=O)N3CCCC3)o2)cc1 | -101*
FC(F)(F)c1nc2ccccc2n2c(-c3ccc(Cl)cc3)nnc12 | 108
Cc1c(/C(O)=C2\C(=O)C(=O)N(CCN(C)C)C2c2cccs2)cnn1-c1ccccc1 (stereo unspecified) | -88*
O=C(Nc1ccc(F)cc1)c1ccc2nc[nH]c2c1 | -82*
CCCCC(=O)Nc1nc2c(s1)COc1ccccc1-2 | -107*
Cc1cc2ccccn2c1C(=O)Nc1ccccc1 | -109*
Cc1ccc2nc(-c3ccc(N4C(=N)SC5CS(=O)(=O)CC54)cc3)sc2c1 (stereo unspecified) | -101*
Cc1ccc2oc(-c3cccc(NC(=O)Cn4cnc5c(=O)n(C)c(=O)n(C)c54)c3)nc2c1 | -119*
CC(c1ccon1)N(C)Cc1cn[nH]c1-c1ccc(-c2ccccc2)cc1 (stereo unspecified) | -135*
CC(C)(C)Cc1nnc(NC(=O)CCc2ccccc2)s1 | -124*
COC(=O)C1C(O)=C(C=Nc2ccc3ccccc3c2)C(=O)CC1(C)C (stereo unspecified) | -75*
Clc1ccc(-c2cc3ccccc3[nH]2)cc1 | -218*
COc1ccc(-c2cc(C(=O)NCC(C)C)no2)cc1 | -99*
COc1cccc(/C=N/NC(=O)NC2CCCCC2)c1O | -97*
CCOC(=O)N/N=C/C(Cl)=C/c1ccccc1 | -128*
O=C(Cn1cnc2ccc(Cl)cc2c1=O)c1cccs1 | -136*
Cc1cccc(CSc2ccc(-c3ccco3)nn2)c1 | -174*
CC(C)C(=O)Nc1cccc(NC(=S)NC(=O)c2ccc3c(c2)OCO3)c1 | -158*
O=C(Nc1nccs1)c1ccc(Br)o1 | -102*
COc1cccc(CN(C)C(=O)CCc2nnc(-c3ccsc3)o2)c1 | -80*
O=C(Nc1nnc(SCc2ccc(F)cc2)s1)c1ccccn1 | 63
Clc1ccc(-n2ncc3c(NCc4ccco4)ncnc32)cc1 | -227*
Cc1cc(C(=O)CN2CC(C)OC(C)C2)c(C)n1-c1ccccc1 (stereo unspecified) | -105*
Cc1cc(C(=O)N/N=C/c2ccc3c(c2)OCO3)c(C)o1 | -105*
SMILES | aSyn 5UTR act
CCCCC(=O)Nc1ccccc1Oc1ccccc1 | -123*
CCCNC(=O)c1ccc2c(=O)c(O)c(-c3ccc(OC)cc3)[nH]c2c1 | 88
Cc1oc(=O)c(NC(=O)c2cccc(Cl)c2)cc1C(=O)c1ccccc1 | -237*
CN(C)CCCN(C(=O)c1ccc2c(c1)OCCO2)c1nc2ccc(Cl)cc2s1 | -133*
O=C(COC(=O)C1CC1)c1c[nH]c2ccccc12 | -177*
Cc1ccc(C)c(OCc2cc(C(=O)N3CC[C@H](O)C3)no2)c1 | -127*
COc1cccc(C(=O)Nc2cccc(OC(C)=O)c2)c1 | -90*
